Assay outcomes as filed in PubChem BioAssay.
Rows were chosen to be rich in hits. Some 1.4% of all compounds tested hit in one or more screens of this group.
ugtP null kill – compounds lethal to S. aureus RN4220 ugtP deletion mutant. OD600 growth, 16 h. growth inhibition, % (concentration not given with the values). 0.54% of 330,000 active. AID 1259309; in the data active = growth inhibition above about 68%;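 also: plate controls were untreated wells for no effect and antibiotic for full effect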
Sa RN4220 lethal – S. aureus RN4220 growth inhibition; OD600, 16 h; inhibition, % (test concentration not listed); 0.33% of 330,000 active; in the data active = inhibition above about 85%;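 also: plate controls were untreated cells for no effect and reference antibiotic for full effect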
PrP UTR inh – inhibition of PrP 5' UTR reporter expression | cell-based PrP 5' UTR mRNA reporter, plate reader | inhibition, % (concentration not given with the values) | 0.35% of 340,000 active; in the data active = inhibition above about 52%; also: 0 = median of the neutral control wells
BJeLR lethal – BJeLR cell viability loss | inhibition, % (concentration not given with the values) | BJeLR (HRASV12) viability, CellTiter-Glo ATP luminescence, 48 h | 0.17% of 300,000 active; in the data active = inhibition above about 50%
Yp Topo-I inh – inhibitors of Yersinia pestis topoisomerase I; Y. pestis Topo-I cleavage product accumulation, plate reader; 0.064% of 360,000 active; AID 504884; activity, % at 10 µM; in the data active = activity above about 50%, passing the limit was not always enough
PfHsp40 rescue – restores yeast growth despite PfHsp40 toxicity; S. cerevisiae expressing PfHsp40, growth rescue, ATP luminescence; growth rescue, % at 12.5 µM; 0.68% of 340,000 active; in the data active = growth rescue above about 28%, passing the limit was not always enough;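 also: yeast W303a lacking pdr1 and pdr3 grown in galactose medium; growth measured after three days at 30 °C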
Numbers without * were called inactive; . = no result shown; ! = a repeat was not active.

SMILES	ugtP null kill	Sa RN4220 lethal	PrP UTR inh	BJeLR lethal	Yp Topo-I inh	PfHsp40 rescue
O=C(CCl)Nc1cc(SCC(O)CO)cc([N+](=O)[O-])c1 (stereo not drawn)	5	1	14	81*	-1	0
C=CCOc1ccc(Br)cc1/C=N/O	.	.	-11	4	-3	2
CCOC(=O)C1C2COc3ccc(OC)cc3C2N2C(=O)C(C)NC(=O)[C@@]12C (stereo partly drawn)	0	5	.	.	.	.
Cc1ccc(C(=O)Nc2ccc(Cl)cc2C(=O)c2ccccc2)cc1	92*	-4	6	.	0	1
NC(CO)c1cn(C(Cc2cc3ccccc3[nH]2)C(=O)N2CCNCC2)nn1 (stereo not drawn)	2	4	.	.	.	.
CCOC(=O)c1cc(CC)sc1NC(=O)C(c1ccccc1)c1ccccc1	89*	0	-18	8	14	-2
O=C1C=C(c2ccc3c(c2)oc2ccccc23)CC(c2ccc(Cl)cc2)C1 (stereo not drawn)	-3	-8	.	.	.	.
Cc1ccc2c(c1)sc[n+]2Cc1ccccc1	99*	21	-88	6	18	0
Cc1ccc2sc(N(CCCN(C)C)C(=O)c3ccc(S(=O)(=O)N4CCc5ccccc5C4)cc3)nc2c1C	-4	3	-24	6	9	79*
O=C(NN=Cc1cc([N+](=O)[O-])ccc1O)C1C2CCCCC21 (stereo not drawn)	75	89*	.	.	.	.
CC(=O)Nc1cccc(OCc2ccc(F)cc2)c1	12	8	-31	-6	-6	70*
COc1ccc(NN=C(C#N)C(N)=O)cc1	1	8	.	.	.	.
O=C1C2CC3CCC2(O3)C2OCCCN12 (stereo not drawn)	-12	1	.	.	.	.
CCN1/C(=C/c2cccc[n+]2C)Sc2ccc(OC)cc21	.	.	20	7	-1	1
Nc1ccc(CC2=NCCN2)cc1	6	2	-20	.	1	35*
CCC(C)CCN1C(Nc2ccccc2)=NCC1C (stereo not drawn)	-4	6	.	.	.	.
CCc1ccc(NSc2ccccc2[N+](=O)[O-])cc1	9	21	-6	2	4	46*
Cc1ccc(NC2=CC(=O)C(=O)c3ccccc32)cc1	38	57	-5	-1	1	1
CCCCN1/C(=C/c2ccc3ccccc3[n+]2CC)Sc2ccccc21	.	.	-5	5	9	128*
CCOC(=O)C1CCCN(C(=O)C=Cc2cc(OC)c(OC)c(OC)c2)C1 (stereo not drawn)	-9	0	.	.	.	.
COc1ccc(NC(=O)COc2ccc(C(=O)NCc3cccnc3)cc2OC)cc1	5	4	-12	.	4	-2
O=C(NNC1=C(C(=O)C(F)(F)F)CCC1)c1ccc(Cl)cc1	100*	101*	-19	0	-3	3
C=CCN1CC[C@@]2(C)c3cc(O)ccc3CC1C2C (stereo partly drawn)	-1	-3	.	.	.	.
Cc1ccc(C(=O)Nc2scc(-c3ccccc3)c2C(=O)O)cc1	-9	11	-20	-10	2	119*
O=C(CCN1C(=O)/C(=C/c2ccccc2)SC1=S)NCCCN1CCOCC1	6	0	-19	-9	8	0
SMILES	ugtP null kill	Sa RN4220 lethal	PrP UTR inh	BJeLR lethal	Yp Topo-I inh	PfHsp40 rescue
COC(=O)[C@@]1(Cc2ccccc2)C=CC(C)N1C(C)=O (stereo partly drawn)	-1	5	.	.	.	.
Cc1cc(NC(=O)c2cc(-c3ccccc3)on2)n(-c2ccccc2)n1	4	5	-37	-14	107*	-1
CC(C)CC(CO)N1CCN(Cc2ccc([N+](=O)[O-])cc2)CCC1=O (stereo not drawn)	0	2	.	.	.	.
CCCCNc1c(-c2ccc(-c3ccc(OC)cc3)c(OC)c2)nc2ccccn12	-33	1	-10	.	22	251*
CCOC(=O)C1C2COc3cc(OC)ccc3C2N2C(=O)N(c3ccc(Cl)cc3)C(=O)[C@@]12C (stereo partly drawn)	0	4	.	.	.	.
CC1CC2C3CC(F)C4=CC(=O)C=C[C@]4(C)[C@@]3(F)C(O)C[C@]2(C)[C@@]1(O)C(=O)COC(=O)C(C)(C)C (stereo partly drawn)	-3	0	.	.	.	.
C[C@@H]1C[C@@H]([C@H](O)CC2CC(=O)NC(=O)C2)C(=O)[C@@H](C)C1	.	.	45	.	-2	40*
C#CCOCCOCCOCCNc1nc(N2CCN(C(=O)C(CCCCN)n3cc(C(N)CC(N)=O)nn3)CC2)nc(N2CCN(C(=O)C(CC(N)=O)n3cc(C(N)C(C)CC)nn3)CC2)n1 (stereo not drawn)	-5	7	.	.	.	.
CC[n+]1c(/C=C/c2c[nH]c3ccccc23)ccc2cc(C)ccc21	97*	96*	-25	.	.	3
CC(C)(C)c1cc(C(=O)NN=Cc2ccccc2O)n(-c2ccccc2)n1	100*	68	.	.	.	.
Cc1ccc(Cl)cc1NC1=C/C(=N\S(=O)(=O)c2cccs2)c2ccccc2C1=O	46	90*!	-24	10	-11	-1
O=C1C2CCN(CC2)C1Cc1ccc2ccccc2c1O (stereo not drawn)	0	3	.	.	.	.
CCOC(=O)c1c(C)[nH]c(N=Nc2cccc(C)c2)c1C	77	3	-134	-12	1	8
O=c1c2cc(Br)ccc2nc(-c2ccc(Cl)cc2)n1O	99*	99*	-12	2	8	-1
CCOC(=O)c1c(C)[nH]c(N=Nc2cccc(OC)c2)c1C	0	44	-148	-3	10	77*
O=C(CC(=O)c1ccccc1)CS(=O)(=O)c1ccccc1	-3	5	-10	.	8	60*
CN(C)P1(N(C)C)=Nc2c(c(N)nn2C)C(c2ccccc2)=N1	12	5	-23	-3	-2	39*!
CN(C)S(=O)(=O)Oc1cccc(C(=O)Nc2ccc(Cl)c(Cl)c2)c1	-13	-3	-110	6	-11	233*
COc1ccc(N2C(=O)C(=Cc3ccc([N+](=O)[O-])cc3)N=C2C)c(OC)c1	-5	3	.	.	.	.
CN1C(=CC(=O)c2cccnc2)Sc2ccccc21	1	5	.	.	.	.
O=c1c2cc(F)ccc2sn1-c1ccc(F)cc1	.	.	-13	.	-7	76*
COc1ccc(C2CC(=O)C=C(C=CCc3ccccc3)C2)cc1 (stereo not drawn)	12	4	.	.	.	.
